Test systems include DU-145 prostate; K-562 leukemia; MALME-3M melanoma; MDA-MB-231 breast; RXF 393 renal; SF-268 CNS; SF-295 CNS; SF-539 CNS; M14 melanoma; UACC-257 melanoma.
What all share (test): NCI-60 one-dose screen, 48 h (100 = growth as untreated, 0 = no growth, -100 = all killed)
Holding throughout (conditions): 10 µM unless noted

Molecules are shown by their SMILES. The panel holds about 83,000 compounds, 20% with a hit somewhere; the sample as a whole holds those more often.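 Interpretation: 100, growth as untreated; towards 0, rising growth inhibition; 0, no net growth; 0 to -100, cell death. Compounds scoring below 10 were considered active.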 Values without a mark were called inactive. Calls of active or inactive are those of the source.

`CCOC(=O)c1csc(-c2ccc(COC(=O)c3ccccc3)o2)n1`: the growth in the assay with DU-145 prostate was 130%; with K-562 leukemia, 102%; in the assay with MALME-3M melanoma, 95.8%; in the assay with MDA-MB-231 breast, 107%; with RXF 393 renal it was 106%; in the assay with SF-268 CNS, 118%. Moreover, the growth with SF-295 CNS was 84.4%; in the assay on SF-539 CNS, 107%; in the assay on M14 melanoma, 106%.

`CCCCS(=O)(=O)c1cc(Nc2ccc(O)c3c2C(=O)c2ccccc2C3=O)ccc1C`: the growth in the assay on DU-145 prostate was 42.1%; with K-562 leukemia, 67%; in the assay on MALME-3M melanoma, 2.26% (active); with MDA-MB-231 breast, 71.8%; with RXF 393 renal it was 76.1%; in the assay on SF-268 CNS, 84.5%. The growth in the assay on SF-539 CNS is 86.8%; in the assay on UACC-257 melanoma, 75.8%; with M14 melanoma, 21%.

With `C=C[C@]1(C)C=C2C(=O)[C@@]3(O)OC[C@@]4(CCCC(C)(C)C43O)C2(O)C(O)C1` (stereo not given in full), the growth in the assay with DU-145 prostate is 60.2%; with K-562 leukemia it was 17.1%; with MALME-3M melanoma, 5.18% (active); in the assay on MDA-MB-231 breast, 98.3%; in the assay with RXF 393 renal it was 21.4%; with SF-268 CNS, 83.8%. Also, the growth with SF-295 CNS is 113%; in the assay on SF-539 CNS it was 66.2%; in the assay with M14 melanoma it was 9.03% (active).

As to `CCN(CC)CCOC(=O)c1cccnc1`, the growth was 109% in the assay on DU-145 prostate; 92.7% with K-562 leukemia; 91.3% in the assay with MALME-3M melanoma; 105% in the assay on MDA-MB-231 breast; 103% in the assay on RXF 393 renal; 102% with SF-268 CNS. Also, the growth with SF-295 CNS is 101%; with SF-539 CNS, 102%; in the assay with M14 melanoma, 102%.

As for `NCCCOc1cc(Cl)ccc1NC(=O)c1cc2ccccc2cc1OCCCN`, the growth with DU-145 prostate was -90% (active); in the assay with K-562 leukemia, 0.57% (active); in the assay with MALME-3M melanoma, -4.21% (active); in the assay with MDA-MB-231 breast, -65% (active); with RXF 393 renal it was -5.16% (active); in the assay on SF-268 CNS it was -73.6% (active). Besides, the results for the growth with SF-295 CNS, with SF-539 CNS and in the assay with M14 melanoma were -62% (active), -88.8% (active) and -88.5% (active), respectively.

Turning to `CCn1cnc(C[C@H](NC(=O)[C@@H](NC(=O)Nc2cc(C(F)(F)F)cc(C(F)(F)F)c2)C(C)C)C(=O)OC)c1`, the growth in the assay on DU-145 prostate is -81.2% [100 µM] (active); in the assay with K-562 leukemia, -57.3% [100 µM] (active); in the assay on MALME-3M melanoma, -90.5% [100 µM] (active); with MDA-MB-231 breast, -94.2% [100 µM] (active); with RXF 393 renal it was -86.2% [100 µM] (active); in the assay with SF-268 CNS, -68.4% [100 µM] (active). Besides, the growth was -96.3% [100 µM] (active) in the assay with SF-539 CNS, -95.1% [100 µM] (active) with UACC-257 melanoma and -93.8% [100 µM] (active) in the assay with M14 melanoma.

In the case of `COc1cc(/C(=C2/O[C@@H]([C@H]3COC(C)(C)O3)[C@H]3OC(C)(C)O[C@@H]23)c2ccc3c(c2)OCO3)cc(OC)c1OC`, the growth was 60.2% in the assay with DU-145 prostate; 40.8% in the assay on K-562 leukemia; 29.1% with MALME-3M melanoma; 21.9% in the assay on MDA-MB-231 breast; 72% with SF-268 CNS; 76.1% in the assay with SF-295 CNS. Besides, the results for the growth in the assay on SF-539 CNS, with UACC-257 melanoma and in the assay on M14 melanoma were 25.2%, 58.8% and 93.7%, respectively.

As to `COc1ccc(C(=O)c2no[n+]([O-])c2C(=O)c2ccc(OC)cc2)cc1`, the growth was 81.1% in the assay with DU-145 prostate; -100% (active) in the assay on K-562 leukemia; -69.5% (active) in the assay on MALME-3M melanoma; 57.4% with MDA-MB-231 breast; -38.5% (active) in the assay on SF-268 CNS; 92.8% in the assay with SF-295 CNS. Moreover, the growth with SF-539 CNS is 89.3%; in the assay on UACC-257 melanoma, 13.4%.

Consider `CCN(CC)CCNc1ncnc2c1cnn2-c1ccc(Cl)cc1`, for which the growth with DU-145 prostate is 94.5%; in the assay with K-562 leukemia, 45%; with MALME-3M melanoma it was 88.9%; in the assay on MDA-MB-231 breast, 61.1%; in the assay on SF-268 CNS, 81.7%; in the assay on SF-295 CNS it was 85.7%. For the same compound, the growth in the assay on SF-539 CNS was 70%.

On to `CCCCn1c(Cc2ccc(OC)cc2)nc2cc(OC)c(OC)cc2c1=O`, for which the growth in the assay with DU-145 prostate is 103%; with K-562 leukemia, 48.6%; with MALME-3M melanoma, 112%; in the assay on MDA-MB-231 breast, 73.9%; in the assay with SF-268 CNS it was 86.1%; in the assay with SF-539 CNS, 103%. For the same compound, the growth in the assay on UACC-257 melanoma is -56.6% (active); in the assay on M14 melanoma it was 119%.

`COC(=O)CC(=O)C(=O)OC`: the growth was 108% with DU-145 prostate; 101% with K-562 leukemia; 107% with MALME-3M melanoma; 115% in the assay on MDA-MB-231 breast; 104% with RXF 393 renal; 97.4% in the assay with SF-268 CNS. In addition, the growth was 102% in the assay on SF-539 CNS, 102% in the assay with UACC-257 melanoma and 100% with M14 melanoma.

With `O=C1OC(c2ccc(-c3ccccc3)cc2)=C/C1=C/c1c2ccccc2cc2ccccc12`, the growth with DU-145 prostate is 121%; in the assay with K-562 leukemia, 93.3%; with MALME-3M melanoma it was 113%; in the assay on MDA-MB-231 breast, 98.5%; in the assay on SF-268 CNS it was 95.9%; with SF-539 CNS, 110%. Moreover, the growth with UACC-257 melanoma was -47.9% (active).

Take `Cn1c2ccccc2c2ccccc21`: the growth in the assay with DU-145 prostate was 106%; in the assay on K-562 leukemia, 89.3%; with MALME-3M melanoma, 101%; with MDA-MB-231 breast, 108%; in the assay on RXF 393 renal it was 111%; with SF-268 CNS, 103%. Further, the growth in the assay with SF-539 CNS is 108%; in the assay on UACC-257 melanoma, 94.8%; in the assay with M14 melanoma, 99.3%.

Turning to `O=C(Oc1ccccc1)c1ccccc1Cl`, the growth in the assay on DU-145 prostate was 114%; with K-562 leukemia it was 107%; in the assay with MALME-3M melanoma, 101%; in the assay on MDA-MB-231 breast, 111%; with RXF 393 renal, 110%; with SF-295 CNS, 110%. Further, the growth in the assay on SF-539 CNS is 94.2%; in the assay with UACC-257 melanoma, 102%; with M14 melanoma, 102%.
